Results published in PubChem BioAssay AID1745849 (National Center for Advancing Translational Sciences (NCATS), 2022).
Among all 2,100 compounds or so, about 320 (15%) were called active. Inconclusive results (about 52%) are left out. The call rests on the fitted dose curve; in most records, active means well fitted cell-killing curve with a large enough effect; inconclusive means small, poorly fitted or top-dose-only effect, or effect the other way; inactive means flat fitted curve, though single readings scatter. The list shows a part of the results.

assay: Viability Counterscreen for CMV-Luciferase Assay of Inhibitors of ATXN expression; details: HEK-293 CMV-luciferase cells viability, protease fluorescence, 24 h; activity change, negative = cytotoxicity: at the top concentration; further: nearly all actives have a fitted effect of over 55% in size
Outline: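 In the same wells, a multiplexed format measured viability and then the CMV-luciferase signal in HEK-293 cells following 24 hr compound exposure at several concentrations. The viability substrate was Gly-Phe-AFC at 25 uM final.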
On the % scale 0 is the no-effect control and ±100 the full control effect; potency means the concentration at half of the fitted maximal effect.

SMILES	activity change, negative = cytotoxicity	Potency
Cn1c2c(c(=O)[nH]c1=O)C(c1cccc(O)c1)C1=C(N2)c2ccccc2C1=O (stereo not drawn)		11.2 µM (active)
COc1cc(/C=C/c2ccc3cccc(O)c3n2)cc(OC)c1OC	-28.4% [at 57.5 µM] (inactive)	
NC(=S)n1[nH]c(-c2ccc([N+](=O)[O-])cc2)c(N=Nc2cccc(Cl)c2)c1=O		14.1 µM (active)
S=C(Nc1ccccc1)Nc1ccc(OCc2ccc(Cl)cc2Cl)cc1	-10% [at 57.5 µM] (inactive)	
O=C(Nc1ccc(NC(=O)c2ccco2)cc1)c1ccc2c(c1)OCCO2	-2.66% [at 57.5 µM] (inactive)	
Cc1cc(N2CCN(c3nc(-c4ccccc4)cs3)CC2)c2ccccc2n1	-8.04% (inactive)	
O=[N+]([O-])c1ccc(/C=N/N=C/c2ccc([N+](=O)[O-])o2)o1		4.47 µM (active)
CC1(C)c2[nH]c3ccccc3c2C[C@H]2C(=O)N(Cc3ccccc3F)C(=O)N21	-10.7% [at 57.5 µM] (inactive)	
O=C(N/N=C/c1cc(Br)ccc1O)C(c1ccncc1)N1CCOCC1 (stereo not drawn)	-14.8% [at 57.5 µM] (inactive)	
Cc1nc(SCc2ccc(C(=O)O)cc2)nc2c1CCCC2	-2.96% (inactive)	
Cc1ccc(C)c(N2CCN(C(=O)CCCCCn3c(=S)[nH]c4ccc(N5CCOCC5)cc4c3=O)CC2)c1	-23.9% (inactive)	
NC(=O)CC(NC(=O)Cc1ccc(Br)cc1)c1ccc(NC2CCCC2)c([N+](=O)[O-])c1 (stereo not drawn)		3.16 µM (active)
CC1(C(=O)NC2CCN(Cc3ccccc3)CC2)CCN1Cc1ccc2ccccc2c1 (stereo not drawn)	-17.7% (inactive)	
COc1cc(OC)c(OC)cc1/C=C1\CC(C)C/C(=C\c2cc(OC)c(OC)cc2OC)C1=O (stereo not drawn)	-29.6% [at 57.5 µM] (inactive)	
CSc1cccc(NC(=O)c2ccc(CN3CCc4ccccc4C3)cc2)c1	-27.3% [at 57.5 µM] (inactive)	
CC1(C)Cc2c(c(N3CCOCC3)nc3sc4c(NN)ncnc4c23)CS1	23.7% [at 57.5 µM] (inactive)	
CC(NC1=CC(=O)c2cccnc2C1=O)C(O)c1ccccc1 (stereo not drawn)		17.8 µM (active)
Cn1cc(SCC(=O)Nc2nc3ccccc3s2)c2ccccc21	-20.3% (inactive)	
Oc1ccc(C[C@@H]2CNCCN2CCc2cc(C(F)(F)F)cc(C(F)(F)F)c2)cc1	-23% (inactive)	
Cc1cccc(CN2C(=O)/C(=C\c3ccc(C(=O)NCCN4CCOCC4)cc3)Sc3ccccc32)c1	-13.8% [at 57.5 µM] (inactive)	
Cc1n(Cc2ccccc2)c2ccccc2[n+]1Cc1ccccc1	-7.47% (inactive)	
O=C(NC(c1ccccc1)c1ccc2ccccc2n1)C1CCN(CCOc2ccc(Cl)cc2Cl)CC1 (stereo not drawn)		17.8 µM (active)
O=C(CN1C(=O)c2ccccc2S1(=O)=O)Nc1ncc(Cl)cc1Cl	-8.53% (inactive)	
CCCCNC(=NCc1cccc(C(F)(F)F)c1)Nc1ccccc1	-13.9% (inactive)	

SMILES	activity change, negative = cytotoxicity	Potency
CCCCC(=O)OCC(=O)C1(O)Cc2c(O)c3c(c(O)c2C(OC2CC(NC(=O)C(F)(F)F)C(O)C(C)O2)C1)C(=O)c1c(OC)cccc1C3=O (stereo not drawn)		8.91 µM (active)
O=C(c1ccc(Cn2c(=S)[nH]c3ccccc3c2=O)cc1)N1CCN(c2ccccn2)CC1	-9.68% (inactive)	
O=C(N/N=C/c1cc([N+](=O)[O-])ccc1O)c1c[nH]c2ccccc12		28.2 µM (active)
COc1ccc(OCCNC(=O)C2(C)CCN2Cc2ccc3ccccc3c2)cc1 (stereo not drawn)	-24.8% [at 57.5 µM] (inactive)	
COc1ccc2c(-c3ccc(S(N)(=O)=O)cc3)c(-c3ccc(S(C)(=O)=O)cc3)sc2c1	-21.7% [at 57.5 µM] (inactive)	
C/C(=N\NC(=O)c1cccc2ccccc12)c1ccccn1		1.41 µM (active)
CC(=O)c1ccc(C(=O)Nc2nnc(-c3ccc(Cl)cc3)o2)cc1	-18.4% (inactive)	
O=C(NC(=S)NCc1nc2ccccc2[nH]1)c1ccc(F)cc1	1.48% (inactive)	
Cn1c(/C=C/c2ccc(Cl)cc2)c([N+](=O)[O-])c(=O)n(C)c1=O		12.6 µM (active)
CCn1c2ccccc2c2cc(NC(=O)COC(=O)Cc3cn4ccsc4n3)ccc21	1.78% (inactive)	
CCCCCn1c(=N)n(CC(O)COc2ccccc2OC)c2ccccc21 (stereo not drawn)		3.16 µM (active)
C(=N\Nc1ccc2nncn2n1)/c1ccccn1		11.2 µM (active)
CCn1c2ccccc2c2cc(NC(=O)COC(=O)c3cc(S(=O)(=O)N4CCCCC4)ccc3Cl)ccc21	12.4% (inactive)	
O=c1c2ccc(Cl)cc2nc(-c2cccc(C(F)(F)F)c2)n1O		10 µM (active)
COc1ccc(O)c(/C=N/NC(=O)c2ccc(OCc3cccc(Br)c3)cc2)c1	-22.1% (inactive)	
COc1ccc(O)c(/C=N/NC(=O)c2ccc(CSc3nc(C)cc(C)n3)cc2)c1	-10.8% [at 57.5 µM] (inactive)	
COC(=O)N/N=C/c1cn(CC(C)COc2ccccc2)c2ccccc12 (stereo not drawn)	-15.3% [at 57.5 µM] (inactive)	
CN(C)CCCN(C(=O)c1ccc(S(=O)(=O)N2CCCCCC2)cc1)c1nc2ccc(Br)cc2s1	-15.8% (inactive)	
COC(=O)[C@H]1C[C@H](OC(=O)NC2CC2)[C@@]2(O)CN(S(=O)(=O)c3ccc(C)cc3)CC2[C@H]1C(=O)OC (stereo partly drawn)	1.18% (inactive)	
[O-][n+]1onc2c1CCc1c-2nn(-c2ccccc2Cl)[n+]1[O-]		25.1 µM (active)
Cc1ccccc1N=Nc1ccc(O)c2ncccc12		7.94 µM (active)
COc1ccc(-c2sc3ccc(OC)cc3c2-c2ccc(O)cc2)cc1	-12.9% (inactive)	
COc1ccc(-c2csc(Nc3ccc(S(N)(=O)=O)cc3)n2)cc1OC	-22.9% [at 57.5 µM] (inactive)	
O=C(Nc1ccc(N2CCN(C(=O)c3ccccc3)CC2)c(Cl)c1)c1ccc(Br)o1	-24.8% (inactive)	
